# Measurements published in the supplement of paper PMC11628255, “Interference of metal ions on the bioluminescent signal of firefly, Renilla, and NanoLuc luciferases in high-throughput screening assays” (Frontiers in Chemistry, 2024).
# ± gives the standard deviation of the averaged measurements.
# Tested on: Renilla luciferase (RLuc)
# Assay: residual bioluminescent signal relative to negative control without GSH; higher = less interference (more residual luciferase signal)
# Settings: screening conditions buffer
# Description: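 Selected metal salts at 3-4 concentrations tested on purified FLuc, NLuc or RLuc in screening buffer with 0, 0.2 or 2 mM glutathione added; 10 min enzyme pre-incubation at RT, luminescence 10 min after substrate. Signal normalised to negative control without GSH (% N_VALUE); triplicate wells.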
# [1] = metal salt concentration 0.2 mM, glutathione 0 mM
# [2] = metal salt concentration 0.2 mM, glutathione 0.2 mM
# [3] = metal salt concentration 0.2 mM, glutathione 2 mM
# [4] = metal salt concentration 1 mM, glutathione 0 mM
# [5] = metal salt concentration 1 mM, glutathione 0.2 mM
# [6] = metal salt concentration 1 mM, glutathione 2 mM
smiles,measurement,setting,value
O=[N+]([O-])[O-].[Ag+] [silver nitrate],residual bioluminescent signal,"metal salt concentration 0.002 mM, glutathione 0 mM",116 ± 9.8%
same,residual bioluminescent signal,"metal salt concentration 0.002 mM, glutathione 0.2 mM",109 ± 15%
same,residual bioluminescent signal,"metal salt concentration 0.002 mM, glutathione 2 mM",165 ± 28%
same,residual bioluminescent signal,"metal salt concentration 0.0684 mM, glutathione 0 mM",49.2 ± 15%
same,residual bioluminescent signal,"metal salt concentration 0.0684 mM, glutathione 0.2 mM",115 ± 7.6%
same,residual bioluminescent signal,"metal salt concentration 0.0684 mM, glutathione 2 mM",160 ± 13%
same,residual bioluminescent signal,[1],5.26 ± 2.6%
same,residual bioluminescent signal,[2],119 ± 16%
same,residual bioluminescent signal,[3],174 ± 13%
same,residual bioluminescent signal,[4],2.52 ± 2%
same,residual bioluminescent signal,[5],102 ± 13%
same,residual bioluminescent signal,[6],171 ± 12%
O=[N+]([O-])[O-].O=[N+]([O-])[O-].[Cu+2] [copper(II) nitrate],residual bioluminescent signal,"metal salt concentration 0.1 mM, glutathione 0 mM",90.5 ± 7.6%
same,residual bioluminescent signal,"metal salt concentration 0.1 mM, glutathione 0.2 mM",101 ± 3.8%
same,residual bioluminescent signal,"metal salt concentration 0.1 mM, glutathione 2 mM",115 ± 12%
same,residual bioluminescent signal,"metal salt concentration 0.132 mM, glutathione 0 mM",79.1 ± 10%
same,residual bioluminescent signal,"metal salt concentration 0.132 mM, glutathione 0.2 mM",88.3 ± 16%
same,residual bioluminescent signal,"metal salt concentration 0.132 mM, glutathione 2 mM",135 ± 20%
same,residual bioluminescent signal,[1],107 ± 14%
same,residual bioluminescent signal,[2],98.8 ± 24%
same,residual bioluminescent signal,[3],120 ± 19%
same,residual bioluminescent signal,[4],2.29 ± 2.2%
same,residual bioluminescent signal,[5],27.7 ± 5.2%
same,residual bioluminescent signal,[6],122 ± 20%
O=[N+]([O-])[O-].O=[N+]([O-])[O-].[Zn+2] [zinc nitrate],residual bioluminescent signal,[4],112 ± 18%
same,residual bioluminescent signal,[5],116 ± 25%
same,residual bioluminescent signal,[6],158 ± 11%
same,residual bioluminescent signal,"metal salt concentration 2.5 mM, glutathione 0 mM",104 ± 9.8%
same,residual bioluminescent signal,"metal salt concentration 2.5 mM, glutathione 0.2 mM",110 ± 13%
same,residual bioluminescent signal,"metal salt concentration 2.5 mM, glutathione 2 mM",110 ± 6.2%
same,residual bioluminescent signal,"metal salt concentration 4.13 mM, glutathione 0 mM",89.4 ± 5%
same,residual bioluminescent signal,"metal salt concentration 4.13 mM, glutathione 0.2 mM",96.3 ± 13%
same,residual bioluminescent signal,"metal salt concentration 4.13 mM, glutathione 2 mM",46.9 ± 19%
same,residual bioluminescent signal,"metal salt concentration 10 mM, glutathione 0 mM",2.06 ± 0.69%
same,residual bioluminescent signal,"metal salt concentration 10 mM, glutathione 0.2 mM",4.57 ± 0.79%
same,residual bioluminescent signal,"metal salt concentration 10 mM, glutathione 2 mM",2.74 ± 2.1%
